Screening results from PubChem.
In the library only some 4.1% were active in any assay of this set; here they are far more common.
MEKK2wt PB1 HTS – raises or lowers MEK5 binding to wildtype human MEKK2 PB1 domain. bead flow cytometry, Alexa488-MEK5 binding to MEKK2 WT; actives lie on both sides. 290,000 compounds, 1.1% hits. AID 1531. binding response (% of control), % at 10 µM; in the data active = binding response below about 67% or above about 130%
MEKK3 PB1 HTS – MEKK3-MEK5 PB1 interaction, increase or decrease; bead-based flow cytometry, Alexa488-MEK5 binding to MEKK3; actives lie on both sides; 0 = blocked by unlabeled MEK5, 100 = vehicle; 290,000 compounds, 1.4% hits; AID 1529; binding response (% of control), % at 10 µM;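 active = binding response more than 3 SD above or below the average of its plate-row segment, actives on both sides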;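 note: Alexa488 bead fluorescence after subtracting the streptavidin-only scavenger bead signal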
CHT block – inhibitors of human choline transporter CHT; CHT-expressing cells, membrane potential dye, choline response; stronger effect = lower value; B-score at 10 µM; 310,000 compounds, 0.86% hits;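 active = B-score over 3 SD under the library average, and starting fluorescence ratio not unusually high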;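 note: choline stimulus applied at its EC90 after an EC20 pre-addition; B-score computed on integrated fluorescence ratio after choline addition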
Target sequence (Q9GZV3 whole entry, looked up): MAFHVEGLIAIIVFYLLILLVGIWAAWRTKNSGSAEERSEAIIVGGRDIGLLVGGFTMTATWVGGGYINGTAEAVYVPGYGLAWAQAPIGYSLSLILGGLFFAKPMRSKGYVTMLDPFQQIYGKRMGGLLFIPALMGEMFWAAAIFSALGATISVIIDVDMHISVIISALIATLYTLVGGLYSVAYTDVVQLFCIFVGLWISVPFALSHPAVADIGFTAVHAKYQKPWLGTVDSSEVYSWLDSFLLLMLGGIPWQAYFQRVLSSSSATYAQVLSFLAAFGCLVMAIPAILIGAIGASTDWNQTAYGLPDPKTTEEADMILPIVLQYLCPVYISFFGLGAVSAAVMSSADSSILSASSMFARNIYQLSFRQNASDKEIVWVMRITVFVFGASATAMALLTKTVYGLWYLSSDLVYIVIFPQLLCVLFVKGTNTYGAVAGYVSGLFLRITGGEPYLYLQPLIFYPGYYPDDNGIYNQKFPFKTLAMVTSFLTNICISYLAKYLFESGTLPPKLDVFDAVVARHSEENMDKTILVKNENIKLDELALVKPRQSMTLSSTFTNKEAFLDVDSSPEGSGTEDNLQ
MEKK2mut PB1 HTS – signal of MEK5 binding to mutant human MEKK2 PB1 domain; 290,000 compounds, 0.35% hits; percent response, % at 10 µM; bead flow cytometry, Alexa488-MEK5 binding to MEKK2 mutant; in the data active = percent response above about 24%, passing the limit was not always enough
SUMO Mot1 rescue – blocks SUMOylation pathway, rescuing yeast Mot1-301 growth; 320,000 compounds, 1% hits; growth rescue, % at 18.8 µM; S. cerevisiae Mot1-301 growth rescue, ATP luminescence, 38.5C; percent above DMSO median, 100 means doubled;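 active = every valid replicate shows activation above 250% relative to neutral control wells; inactive = the rest, any valid replicate at or below 250%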;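 note: OY570 slx delta 5 strain wells were the positive control but not used for scaling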
CHT PAM – allosterically activates the human high affinity choline transporter; Q9GZV3; CHT-expressing cells, membrane potential dye, choline EC20; stronger effect = higher value; LV-AA mutant CHT in HEK293 cells; B-score at 10 µM; 310,000 compounds, 0.49% hits; AID 488977;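 active = initial fluorescence not abnormally high and integrated response B-score, plate-corrected, over 3 SD above library mean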
CHT block conf – confirmation of human choline transporter CHT inhibitors; shares compounds with CHT block; CHT-expressing cells, choline membrane potential dye; LV-to-AA substituted CHT, HEK293 cells; CHT activity remaining % of control (stronger effect = lower value), % at 10 µM; 2,400 compounds, 70% hits;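 active = choline transporter activity left, mean of duplicates at 10 µM, below buffer-only control mean minus 3 SD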;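 note: depolarization triggered by choline at its EC90 following an EC20 pre-addition; 0% = hemicholinium-3 full block and 100% = buffer-only control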
HEK293 MPD ctr – CHT inhibitor counter-screen hit in parental HEK293 cells; AID 493222; membrane potential ratio readout (active if shifted either direction beyond buffer ±3SD; no single direction) at 10 µM; 2,400 compounds, 4% hits; shares compounds with CHT block; membrane potential dye, choline response; active = decrease or increase beyond buffer ±3SD;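 note: parental cells lack the transporter so any hit is non-specific; ratio is peak minus trough fluorescence over baseline after EC90 choline challenge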
An asterisk follows results filed as active; i = inactive; nt = not tested or not shown.

SMILES | MEKK2wt PB1 HTS | MEKK3 PB1 HTS | CHT block | MEKK2mut PB1 HTS | SUMO Mot1 rescue | CHT PAM | CHT block conf | HEK293 MPD ctr
NCCCn1c(C(=O)c2cc(Cl)c(N)c(Cl)c2)c2ccc(C(F)(F)F)cc2[n+]1[O-] | nt | nt | -8.15* | nt | -7.9 | i | 14.1%* | i
Cc1ccc(O)c(C(=O)c2cnc3c(c2)CN(C)C(=O)N3)c1 | 99.0 | 97.0 | i | -1.0 | 9.1 | i | nt | nt
CC(/C=C1\NC(=S)NC1=O)=C\c1ccccc1 | 99.0 | 102.0 | -5.45* | 2.0 | 3.4 | i | 67.6%* | i
CC1CCCC(C)N1CCCNC(=O)c1nn(C)c2c1CSc1ccccc1-2 (configuration not stated) | 107.0 | 101.0 | -11.2* | 8.0 | 8.6 | i | 2.4%* | i
COc1ccccc1C(=O)NC(=S)NNC(=O)c1sc2ccccc2c1Cl | 104.0 | 91.0 | -7.03* | 2.0 | -3.4 | i | 57.8%* | i
O=C(O)/C(=C\c1ccc(-c2ccccc2[N+](=O)[O-])o1)c1ccccc1 | 90.0 | 90.0 | -5.6* | 2.0 | -1.9 | i | i | i
CC(=O)N1CCN(S(=O)(=O)c2cccc(C(=O)NC3CC3)c2)CC1 | nt | nt | nt | nt | 36.6 | nt | nt | nt
O=C(CSc1nn(-c2ccc(F)cc2)c(=S)s1)NCC1CCCO1 (configuration not stated) | 102.0 | 103.0 | -5.36* | 0.0 | 23.1 | i | i | i
O=CN/C=C/c1cc(O)ccc1O | 107.0 | 104.0 | -7.42* | 7.0 | 19.9 | i | 48.4%* | i
O=C(N/N=C/c1ccccn1)c1ccccc1 | 88.0 | 89.0 | i | -4.0 | 12.9 | i | nt | nt
CCCCC(NC(C)=O)c1nc2ccccc2n1CCCC (configuration not stated) | nt | nt | i | nt | -4.2 | i | nt | nt
O=C(O)CC1=C(Nc2ccccc2)C(=O)N(c2ccccc2)C1c1ccc(F)cc1 (configuration not stated) | 99.0 | 99.0 | -6.4* | -2.0 | -4.5 | i | 31.5%* | i
CN(C)CC(=O)Nc1ccc(S(N)(=O)=O)cc1 | 94.0 | 93.0 | i | -6.0 | -6.7 | i | nt | nt
Cc1cc(N2CCN(c3ccccc3)CC2)nc2ccccc12 | 117.0 | 113.0 | i | 23.0 | 33.9 | i | nt | nt
Cc1ccccc1NC(=O)c1ccc(C)c(S(=O)(=O)N2CCN(C)CC2)c1 | 109.0 | 109.0 | -5.66* | 5.0 | 35.4 | i | 59.1%* | i
CCOc1ccc(NC(=O)c2c3c(nc4ccccc24)CCC3)cc1 | 92.0 | 95.0 | i | -5.0 | -1.5 | i | nt | nt
Cc1ccc(NC(=O)c2cccc(Oc3ccc([N+](=O)[O-])cc3)c2)c(C(=O)O)c1 | 98.0 | 98.0 | i | -2.0 | 2.3 | i | nt | nt
COc1ccc(CC(=O)N2CCc3cc(OC)c(OC)cc3C2C)c(OC)c1 (configuration not stated) | 99.0 | 98.0 | -12.1* | 0.0 | 10.5 | i | i | i
COC(=O)Nc1ccc(S(=O)(=O)NNC(=O)c2c(O)c3ccccc3n(C)c2=O)cc1 | 101.0 | 107.0 | -5.77* | 2.0 | -5.4 | i | 43.3%* | i
Cc1ccc2[nH]c(C(=O)O)c(NC(=O)[C@@H]3C[C@@H]3c3ccccc3)c2c1 | 100.0 | 97.0 | -5.03* | 4.0 | 217.3 | i | i | i
CN(C)C(=O)c1ccccc1Sc1ccc(Cl)cc1Cl | 101.0 | 102.0 | -4.95* | 1.0 | 12.0 | i | i | i
Cc1ccccc1OCCn1c(C)nc2ccccc21 | 105.0 | 108.0 | -5.18* | 3.0 | 2.1 | i | i | i
COc1ccccc1NC(=O)c1ccc(C(=O)c2ccccc2)o1 | 97.0 | 100.0 | -4.99* | -1.0 | 63.4 | i | i | i
c1cn(C23CC4CC(CC(C4)C2)C3)cn1 | 116.0 | 118.0 | -13.6* | 5.0 | 2.5 | i | -3.7%* | i
COc1ccc(C(CCNCc2ccc(N(C)C)cc2)C(C)C)cc1 (configuration not stated) | 124.0 | 103.0 | i | 19.0 | -8.4 | i | nt | nt
SMILES | MEKK2wt PB1 HTS | MEKK3 PB1 HTS | CHT block | MEKK2mut PB1 HTS | SUMO Mot1 rescue | CHT PAM | CHT block conf | HEK293 MPD ctr
CCCCCn1c(=O)c(F)cn(Cc2ccc(OC)c([N+](=O)[O-])c2)c1=O | 99.0 | 100.0 | -7.56* | -6.0 | -8.1 | i | 53.6%* | i
COc1ccc(OC)c(NC(=O)Cn2nc(C)c3ccccc3c2=O)c1 | 102.0 | 100.0 | i | 2.0 | -2.7 | i | nt | nt
CC[C@H](CO)Nc1nc(Nc2cccc(Cl)c2)c2ncn(C(C)C)c2n1 | 83.0 | 106.0 | -8.96* | 2.0 | -13.2 | i | 48.1%* | i
COc1ccc(N(C(=O)Cn2nnc3ccccc32)C(C(=O)NCc2ccco2)c2ccncc2)cc1 (configuration not stated) | 99.0 | 100.0 | -10* | -2.0 | -9.4 | i | i | i
O=C(Cn1nc(C(F)(F)F)c2c1CCCC2)NC1CCCC1 | 99.0 | 99.0 | -5.77* | 3.0 | -3.4 | i | 51.6%* | i
O=C(Nc1ccc(F)cc1F)c1cc(-c2ccc3c(c2)OCO3)on1 | 97.0 | 101.0 | i | -7.0 | -21.3 | i | nt | nt
CC(C)Sc1nc2ncnc(N)c2[nH]1 | 87.0 | 93.0 | i | -11.0 | 22.2 | i | nt | nt
CCc1ccc(NS(=O)(=O)c2ccc(C)c(C(=O)N3CCOCC3)c2)cc1 | 98.0 | 103.0 | i | -1.0 | -5.0 | i | nt | nt
CN(Cc1ccccc1)c1ccc(C(CC(N)=O)NC(=O)c2ccc(Br)cc2)cc1[N+](=O)[O-] (configuration not stated) | 97.0 | 102.0 | -6.53* | -4.0 | -8.4 | i | 70.2%* | i
CC1CCC(NC(=O)c2cc3c(s2)CCCC3)CC1 (configuration not stated) | nt | nt | i | nt | 250.4 | i | nt | nt
COc1ccc(C(=O)N2CCCC(C(=O)N3CCN(c4ccccc4)CC3)C2)cc1 (configuration not stated) | 101.0 | 101.0 | i | -1.0 | -10.3 | i | nt | nt
CCCCOC(=O)Cn1c(=O)n(CC(=O)OCCCC)c2ccccc21 | 98.0 | 101.0 | i | 2.0 | -2.2 | i | nt | nt
C=CCN(CC=C)S(=O)(=O)c1ccc2nc(NC(=O)C3CCCO3)sc2c1 (configuration not stated) | 101.0 | 98.0 | -5.01* | -2.0 | 34.0 | i | 58.2%* | i
CC(C)Cn1c(N)c(C(=O)COC(=O)c2ccccc2Cl)c(=O)n(C)c1=O | 104.0 | 108.0 | -10.1* | -1.0 | nt | i | i | i
